Laboratory results as given in PubChem BioAssay AID1240 (Sanford-Burnham Center for Chemical Genomics, 2008).
Among all 50,000 compounds or so, about 800 (1.6%) showed an effect of 50% or more. This excerpt belongs to a sample that is enriched for strong results.

molecular target: Bcl-2-like protein 10 (Homo sapiens) (UniProt Q9HD36); experiment: Phenotype converters, Bcl-B/TR3 peptide binding displacement, primary biochemical FP (AID 1240); settings: GST-Bcl-B / FITC-TR3 peptide fluorescence polarization; stronger effect = higher value; compound at 3.75 mg/L;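 further: 0% = Bcl-B with tracer peptide and DMSO and 100% = tracer peptide lacking Bcl-B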
Sequence (Q9HD36 whole entry, looked up): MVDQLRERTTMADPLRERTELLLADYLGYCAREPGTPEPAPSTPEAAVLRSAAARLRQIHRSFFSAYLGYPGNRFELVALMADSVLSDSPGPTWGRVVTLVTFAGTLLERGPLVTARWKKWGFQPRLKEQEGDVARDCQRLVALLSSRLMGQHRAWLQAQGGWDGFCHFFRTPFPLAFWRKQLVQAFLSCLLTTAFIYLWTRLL

SMILES | displacement [%]
COc1ccc(NC(=O)c2cc(-c3ccc(OC)cc3OC)nc3ccccc23)c(OC)c1 | -0.8
CC(C)(C)C(=O)Nc1cccc(C(=O)NCc2ccc(CNC(=O)c3cccc(NC(=O)C(C)(C)C)c3)cc2)c1 | 9.9
CCOc1ccc(Br)cc1/C=N\NC(=O)c1cc(C)[nH]n1 | -2.6
O=C(CC1S\C(=N/N=C/C=C/c2ccccc2)NC1=O)Nc1ccc(C(=O)O)cc1 (configuration not stated) | 41.6
Cc1ccc(-c2nc3ccccc3o2)cc1NC(=O)c1ccc2c(c1)OCCO2 | 45.1
O=c1[nH]c2ccc(Nc3nc4ccccc4nc3NS(=O)(=O)c3ccc(Cl)cc3)cc2[nH]1 | 102
COc1ccc(C(=O)Oc2ccc(/C=C3\SC(N)=NC3=O)cc2)cc1 | 10.1
CCOc1cccc(-c2cc(C(=O)N3CCCCCC3)c3ccccc3n2)c1 | -10.2
COc1ccc(Br)cc1Cn1c(=O)[nH]c2cc(C(F)(F)F)ccc21 | -5.6
O=c1ccc([N+](=O)[O-])ccc1Nc1ccccn1 | 58.1
O=C(/C=C/c1ccc(-c2ccccc2[N+](=O)[O-])o1)c1cc2ccccc2o1 | 44.1
O=C1/C(=C/C=C/c2ccccc2)SC(=S)N1C1CCS(=O)(=O)C1 (configuration not stated) | 56.9
NS(=O)(=O)c1cccc(NC(=O)c2cc(I)ccc2Cl)c1 | -1.9
CSc1ccc(/C=C(\NC(=O)c2ccc(C)cc2)C(=O)Nc2cccc(F)c2)cc1 | 127
CCCOc1ccccc1/C=C1\N=C(c2ccccc2)OC1=O | 64
C=CCNC(=O)CN(c1ccc(OC)cc1)S(C)(=O)=O | 1.7
Cc1cc(/C=C2\C(=O)NC(=O)N(c3ccc4c(c3)OCO4)C2=O)c(C)n1-c1ccc(F)cc1 | 8
COC(=O)COc1ccc2c(=O)c(Oc3ccc(C(C)(C)C)cc3)coc2c1 | 8
COC(=O)C1=C(C)N(C)C(=O)/C1=C\c1ccc(C(=O)OC)cc1 | 16.4
Cc1ccc(/C(O)=C/c2nc3ccc([N+](=O)[O-])cc3oc2=O)o1 | -6.6
COc1ccc2[nH]c3c(c2c1)CCn1c-3nc2scc(-c3ccccc3)c2c1=O | 0.2
O=C(Nc1c(C(=O)N2CCC(Cc3ccccc3)CC2)cnn1-c1ccccc1)c1cccc(F)c1 | 3.5
Cc1ccc(N(CC(=O)NC(C)c2ccccc2)S(C)(=O)=O)cc1Cl (configuration not stated) | -1.3

SMILES | displacement [%]
CC(=O)Nc1ccc(NC(=O)CSc2ccccn2)cc1 | -2.6
Cc1nc(C)c(/C(O)=C/c2nc3ccc([N+](=O)[O-])cc3oc2=O)s1 | -12
CCOC(=O)c1ccc(Nc2nc3nonc3nc2NC(C)C)cc1 | -7.1
CCOC(=O)c1c(-c2ccc(C)cc2)csc1NC(=O)C(C)(C)C | 7.5
CCSc1nnc2n(-c3ccc(OC)cc3)c(=O)c3c4c(sc3n12)CCCC4 | 119
CSc1ccccc1NC(=O)c1ccc([N+](=O)[O-])cc1 | 10.7
COC(=O)c1ccccc1-c1ccc(/C=C2/SC(=S)N(CC(=O)O)C2=O)o1 | 5.3
COc1ccccc1NC(=O)c1cc(-c2cccs2)nc2ccccc12 | -3.7
O=C(C1=C(O)C(=O)N(c2nncs2)C1c1ccc(Cl)cc1)c1cccs1 (configuration not stated) | 125
COc1ccc(CCN=CC2=C(O)CC(c3ccccc3)CC2=O)cc1OC (configuration not stated) | 1.2
Cc1cc(C(=O)NC2CCSC2=O)ccc1[N+](=O)[O-] (configuration not stated) | -2.7
O=C1OC(c2ccccc2)=C/C1=C\c1c(Cl)cccc1Cl | -5.8
Cc1cc(C)nc(NS(=O)(=O)c2ccc(NC(=O)CSc3ncn[nH]3)cc2)n1 | 5.3
COc1cccc(-c2nnc(NC(=O)/C=C/c3ccccc3)s2)c1 | 51.4
Cc1ccc(-n2cnc3sc(C)c(C)c3c2=O)cc1 | -0.9
CSc1ccc(/C=N/NC(=O)c2cc(C)[nH]n2)cc1 | 3.8
COc1cc(C(=O)N2CCN(C)CC2)c([N+](=O)[O-])cc1OC | -0.1
COc1ccc(N2C(=O)NC(=O)/C(=C/c3cn(CCOc4ccccc4OC)c4ccccc34)C2=O)cc1 | 87.6
O=C(/C=C/c1ccc(-c2cc(Cl)ccc2Cl)o1)c1ccco1 | 126
O=C(Nc1ccc(Cc2ccncc2)cc1)c1ccc(-c2ccc(Br)cc2)o1 | 109
CCc1ccc2oc(-c3ccc(C)c(NC(=O)c4cc(OC)cc(OC)c4)c3)nc2c1 | 13.4
Cc1no[n+]([O-])c1COc1ccc(/C=C2\SC(=S)NC2=O)cc1 | -27.5
CCOC(=O)COc1ccc(/C=c2/sc3nc4cc(C)c(C)cc4n3c2=O)cc1OC | -4.4

SMILES | displacement [%]
Cc1nn(-c2ccccc2)c(C)c1/C=N/O | 3.2
Cc1ccccc1OCC(=O)Nc1ccccc1CO | -7.8
O=C(COc1ccc([N+](=O)[O-])cc1)NNC(=O)c1ccccc1Cl | 11.6
COc1ccc(Cc2noc(COc3ccc(Cl)cc3)n2)cc1 | 2.7
O=c1nc(/C=C/c2cc3c(cc2[N+](=O)[O-])OCO3)cc(C(F)(F)F)[nH]1 | 30.4
O=S(=O)(NC(=S)c1ccccc1)c1ccc(I)cc1 | 11.9
Cc1ccc(/C=C2\SC(=Nc3ccc(O)cc3)NC2=O)cc1 | 0.1
O=C(CSc1nnnn1-c1ccccc1)Nc1ccccc1[N+](=O)[O-] | 1.7
COc1ccc(N(CC(=O)NC(C)c2ccccc2)S(=O)(=O)c2ccc(C)cc2)c(OC)c1 (configuration not stated) | 2.3
Cc1ccc([N+](=O)[O-])cc1-c1ccc(/C=C2\C(=O)NC(=O)N(c3ccc(Cl)cc3)C2=O)o1 | 6.8
CCOC(=O)c1c(NC=O)sc2c1CCC/C2=N\O | 148
COc1ccc(C2C(C(C)=O)=C(Nc3ccccc3)CC(C)(O)C2C(C)=O)cc1 (configuration not stated) | 1.4
Cc1nc(C)c(/C(O)=C/c2nc3ccccc3oc2=O)s1 | -1.1
COc1ccc(C2=NN(C(C)=O)C(c3ccccc3OC)C2)cc1 (configuration not stated) | 2.3
CCc1cc(C)cc(OCCOc2ccc([N+](=O)[O-])cc2/C=C2/SC(=S)N(C)C2=O)c1 | 20.5
CC(=O)c1ccc(NC(=O)c2ccoc2C)cc1 | 94
O=C(COc1ccc(Cl)cc1)Nc1ccc2oc(-c3ccccc3)nc2c1 | -6.4
Cc1c(C(=O)NCCc2ccccc2)cccc1[N+](=O)[O-] | -8
O=c1c(C=NCc2cccs2)c(C(F)(F)F)[nH]n1-c1nc2ccccc2s1 | -13.8
O=C(Cn1c(-c2ccccc2)c[n+]2ccsc12)c1ccc([N+](=O)[O-])cc1 | 13.8
CCn1cc(C(=O)NN)c(=O)c2cc(Br)ccc21 | 20.2
O=C(CSCc1ccccc1)Nc1nnc(/C=C/c2ccccc2)s1 | 39.9
CCOC(=O)C1=C(C)N=c2s/c(=C\c3c[nH]c4ccccc34)c(=O)n2C1c1cccc(OC)c1 (configuration not stated) | 32.8

SMILES | displacement [%]
O=C(Nc1ccccc1)c1ccccc1N=Cc1ccc(Cl)c([N+](=O)[O-])c1 | 6.6
Cc1ccc(-c2csc(-c3cc4cc([N+](=O)[O-])ccc4oc3=O)n2)cc1 | -7.9
CCOC(=O)C1=C(C)N=c2s/c(=C\c3ccc(O)c(OC)c3)c(=O)n2C1c1ccc(N(C)C)cc1 (configuration not stated) | -13.9
O=c1oc(-c2ccco2)nc2ccc(Cl)cc12 | 13.6
O=C(/C=C/c1ccccc1OC(=O)c1cccnc1)c1ccccc1 | -10.4
CCOC(=O)C1=C(C)NC(=O)CC1c1ccccc1I (configuration not stated) | -10.7
CN(C)c1ccc(/C=N/Nc2cc(N3CCOCC3)ncn2)cc1 | -14.2
CCn1nnnc1-c1ccc(OC)c(S(=O)(=O)Nc2ccc(F)cc2)c1 | 6.1
CCN1C(=O)c2cccc3c(NC(=O)c4ccc(S(=O)(=O)N(C)C)cc4)ccc1c23 | 84.1
CCOc1ccc(Br)cc1/C=C(\C#N)c1nc2ccc(C)cc2[nH]1 | 72.9
C=CCN1C(=O)/C(=C/c2cc(C)n(-c3ccc(C(=O)OC)cc3)c2C)SC1=S | 109
Nc1ccc2[nH]nc3c2c1C(=O)c1ccccc1-3 | 104
O=c1oc2cc([N+](=O)[O-])ccc2nc1/C=C(\O)c1cccs1 | 94
C=CCOc1ccc(/C=C2\C(=O)NC(=O)N(c3ccc(Cl)cc3)C2=O)cc1OCC | -4
COc1cc(OC)c(OC)cc1/C=C/c1cc(C(F)(F)F)[nH]c(=O)n1 | 7.5
Nc1cccc2c1C(=O)c1c(N)cccc1C2=O | -4.2
O=C(Oc1ccccc1C(=S)N1CCOCC1)c1cccc([N+](=O)[O-])c1 | 10.7
Cc1ccc2nc(/C(C#N)=C\c3ccc(Br)cc3)[nH]c2c1 | 136
Cc1ccc(Nc2ccc([N+](=O)[O-])ccc2=O)cc1 | 136
COCCCNC(=O)c1ccc(C(=O)NCCCOC)cc1 | -6.5
COc1ccc(/C=C/C(=O)NCCc2c[nH]c3ccccc23)cc1OC | -5
COc1ccc(N2C(=O)/C(=C/c3cn(-c4ccccc4)nc3-c3cccs3)SC2=S)cc1 | 0.4
Cc1ccc(N2C(=O)/C(=C/c3ccc(Oc4ccc([N+](=O)[O-])cn4)cc3)C(=O)NC2=S)c(C)c1 | 7.3

SMILES | displacement [%]
O=C(NCC1CCCO1)/C(=C/c1ccc(-c2ccccc2Cl)o1)NC(=O)c1ccccc1 (configuration not stated) | 19.7
CC(=O)NC1=NC(=O)/C(=C\c2ccc3c(c2)OCO3)S1 | 130
O=C(Nc1ccc(Cl)c(Cl)c1)c1cc([N+](=O)[O-])ccc1N1CCCCC1 | 14
CCOC(=O)N1CCN(C(=O)Nc2ccc3nc4c5ccccc5c5ccccc5c4nc3c2)CC1 | 22.4
O=C(Nc1ccc2nn(-c3ccc(Cl)cc3)nc2c1)c1cccnc1 | 29.6
Cc1ccc(/C=C(\C#N)c2nn(-c3ccccc3)c(N)c2C#N)cc1 | 2.5
CN1CCN(c2c([N+](=O)[O-])c(=O)n(C)c3ccccc23)CC1 | -4.8
CCOC(=O)C1=C(C)N=c2s/c(=C\c3ccccc3)c(=O)n2C1c1ccc(Cl)cc1 (configuration not stated) | 3.8
O=C(CC1S/C(=N\N=C\c2ccccc2)NC1=O)Nc1ccc(C(=O)O)cc1 (configuration not stated) | 69.5
CC(=O)Nc1ccc(S(=O)(=O)Nc2ccc(C(=O)Nc3nccs3)cc2)cc1 | 7.5
COc1c(Cl)ccc(Cl)c1C(=O)Nc1ccc(I)cc1 | -9.5
O=C(COc1ccc(Cl)cc1Cl)N1CCN(C(=O)COc2ccc(Cl)cc2Cl)CC1 | 2
COc1ccc(/C=C2\C(=O)NC(=O)N(c3cccc(Br)c3)C2=O)c(C)c1 | -5.7
Cn1c(-n2c(CCCN3C(=O)c4ccccc4C3=O)nc3ccccc3c2=O)nc2ccccc21 | 35.4
O=C1OC(c2ccccc2F)=N/C1=C\c1cccc([N+](=O)[O-])c1 | 9.9
Cc1ccc(/C(O)=C2\C(=O)C(=O)N(c3nncs3)C2c2cccc(Br)c2)cc1 (configuration not stated) | 18.7
NC(=O)c1ccccc1NC(=O)c1ccc(I)cc1 | 7.7
Cc1c(-c2ccc(Cl)cc2)nc2ccccc2c1C(=O)O | -6.5
O=c1[nH]c(=O)n(-c2ccccc2Cl)c(O)c1C=Nc1ccc(Cl)cc1 | 18.6
COc1ccccc1NC(=O)N1CCOCC1 | -6.8
